Activity calls are given as the source filed them.
How the values were obtained:
[1] = test system: PRMT1 (protein arginine N-methyltransferase 1); assay: small molecules binding arginine methyltransferase PRMT1 – biochemical, small-molecule microarray, 635 nm fluorescence, primary screen (AID 1088); conditions: higher = more signal;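 note: binding of Prmt1 protein to compounds spotted on small-molecule microarray slides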
[2] = growth effects on S. cerevisiae YJM789 – YJM789 clinical isolate, OD600, 24 h, basal, primary screen (AID 1089); conditions: higher = more signal, called active from +8 up or from −8 down;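 note: growth of clinical yeast isolate S. cerevisiae YJM 789 seeded 1000 cells per well; test concentration not given here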
[3] = S. pombe growth modifiers, basal conditions – strain 972, OD600, 24 h, no modulator, primary screen (AID 1090);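 note: basal condition with compound alone and no growth modifier present; test concentration not given here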; conditions: S. pombe 972 growth, higher = more signal, called active from +8 up or from −8 down
[4] = budding yeast growth modifiers under rapamycin – strain BY4716, OD600, 96 h, primary screen (AID 1091); note: test concentration not given here; conditions: S. cerevisiae BY4716 + rapamycin, higher = more signal, called active from +8 up or from −8 down
[5] = molecular target: Torsin-1A-interacting protein 2 (Homo sapiens) (UniProt Q8NFQ8); assay: small molecules binding lysate-expressed LULL1 – cell lysate, human LULL1 lysate, 635/667 nm fluorescence, primary screen (AID 1092); conditions: small-molecule microarray, hLULL1 lysate binding, 635 nm fluorescence; higher = more signal;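 note: probe is lysate of COS7 cells overexpressing human LULL1; score merges per-feature 667 nm fluorescence with signal-to-noise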
Torsin-1A-interacting protein 2 (Homo sapiens), sequence (Q8NFQ8 whole entry, looked up): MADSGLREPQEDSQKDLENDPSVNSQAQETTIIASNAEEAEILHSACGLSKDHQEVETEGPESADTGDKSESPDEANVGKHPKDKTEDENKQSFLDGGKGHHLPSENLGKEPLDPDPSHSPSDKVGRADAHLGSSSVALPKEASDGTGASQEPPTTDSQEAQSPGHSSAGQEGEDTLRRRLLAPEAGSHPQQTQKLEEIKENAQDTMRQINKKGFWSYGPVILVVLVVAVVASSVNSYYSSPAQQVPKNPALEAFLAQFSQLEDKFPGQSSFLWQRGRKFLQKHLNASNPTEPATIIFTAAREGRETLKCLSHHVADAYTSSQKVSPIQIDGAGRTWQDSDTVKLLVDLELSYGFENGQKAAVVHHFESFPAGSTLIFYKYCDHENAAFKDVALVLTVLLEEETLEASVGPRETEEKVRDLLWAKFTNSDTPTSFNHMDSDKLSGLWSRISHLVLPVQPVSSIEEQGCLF

[6] = optical density change of DRC41 E. coli – strain DRC41, OD650, 24 h, E. coli filamentation project, primary screen (AID 1093);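 note: MC1000 strain lacking acrAB efflux and sulA so SOS filamentation is blocked; test concentration not given here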; conditions: E. coli DRC41 growth, higher = more signal, called active from +8 up or from −8 down
[7] = probe aLefty2 binding to arrayed compounds – biochemical, biotinylated probe, 635/667 nm fluorescence, primary screen (AID 1094); conditions: small-molecule microarray, higher = more signal;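 note: score merges spot fluorescence near 667 nm with spot signal-to-noise ratio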
[8] = test system: Noggin (protein binding on small-molecule microarray); assay: small molecules binding Noggin protein – biochemical, 635/667 nm fluorescence, primary screen (AID 1095); conditions: 635 nm fluorescence, higher = more signal;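 note: score merges 667 nm feature fluorescence with signal to noise over triplicate slides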
[9] = molecular target: Neurogenic locus notch homolog protein 3 (Homo sapiens) (UniProt Q9UM47); assay: small molecules binding NOTCH3 protein – biochemical, 635/667 nm fluorescence, primary screen (AID 1096); conditions: small-molecule microarray, 635 nm fluorescence, higher = more signal
Neurogenic locus notch homolog protein 3 (Homo sapiens), sequence (Q9UM47 whole entry, looked up): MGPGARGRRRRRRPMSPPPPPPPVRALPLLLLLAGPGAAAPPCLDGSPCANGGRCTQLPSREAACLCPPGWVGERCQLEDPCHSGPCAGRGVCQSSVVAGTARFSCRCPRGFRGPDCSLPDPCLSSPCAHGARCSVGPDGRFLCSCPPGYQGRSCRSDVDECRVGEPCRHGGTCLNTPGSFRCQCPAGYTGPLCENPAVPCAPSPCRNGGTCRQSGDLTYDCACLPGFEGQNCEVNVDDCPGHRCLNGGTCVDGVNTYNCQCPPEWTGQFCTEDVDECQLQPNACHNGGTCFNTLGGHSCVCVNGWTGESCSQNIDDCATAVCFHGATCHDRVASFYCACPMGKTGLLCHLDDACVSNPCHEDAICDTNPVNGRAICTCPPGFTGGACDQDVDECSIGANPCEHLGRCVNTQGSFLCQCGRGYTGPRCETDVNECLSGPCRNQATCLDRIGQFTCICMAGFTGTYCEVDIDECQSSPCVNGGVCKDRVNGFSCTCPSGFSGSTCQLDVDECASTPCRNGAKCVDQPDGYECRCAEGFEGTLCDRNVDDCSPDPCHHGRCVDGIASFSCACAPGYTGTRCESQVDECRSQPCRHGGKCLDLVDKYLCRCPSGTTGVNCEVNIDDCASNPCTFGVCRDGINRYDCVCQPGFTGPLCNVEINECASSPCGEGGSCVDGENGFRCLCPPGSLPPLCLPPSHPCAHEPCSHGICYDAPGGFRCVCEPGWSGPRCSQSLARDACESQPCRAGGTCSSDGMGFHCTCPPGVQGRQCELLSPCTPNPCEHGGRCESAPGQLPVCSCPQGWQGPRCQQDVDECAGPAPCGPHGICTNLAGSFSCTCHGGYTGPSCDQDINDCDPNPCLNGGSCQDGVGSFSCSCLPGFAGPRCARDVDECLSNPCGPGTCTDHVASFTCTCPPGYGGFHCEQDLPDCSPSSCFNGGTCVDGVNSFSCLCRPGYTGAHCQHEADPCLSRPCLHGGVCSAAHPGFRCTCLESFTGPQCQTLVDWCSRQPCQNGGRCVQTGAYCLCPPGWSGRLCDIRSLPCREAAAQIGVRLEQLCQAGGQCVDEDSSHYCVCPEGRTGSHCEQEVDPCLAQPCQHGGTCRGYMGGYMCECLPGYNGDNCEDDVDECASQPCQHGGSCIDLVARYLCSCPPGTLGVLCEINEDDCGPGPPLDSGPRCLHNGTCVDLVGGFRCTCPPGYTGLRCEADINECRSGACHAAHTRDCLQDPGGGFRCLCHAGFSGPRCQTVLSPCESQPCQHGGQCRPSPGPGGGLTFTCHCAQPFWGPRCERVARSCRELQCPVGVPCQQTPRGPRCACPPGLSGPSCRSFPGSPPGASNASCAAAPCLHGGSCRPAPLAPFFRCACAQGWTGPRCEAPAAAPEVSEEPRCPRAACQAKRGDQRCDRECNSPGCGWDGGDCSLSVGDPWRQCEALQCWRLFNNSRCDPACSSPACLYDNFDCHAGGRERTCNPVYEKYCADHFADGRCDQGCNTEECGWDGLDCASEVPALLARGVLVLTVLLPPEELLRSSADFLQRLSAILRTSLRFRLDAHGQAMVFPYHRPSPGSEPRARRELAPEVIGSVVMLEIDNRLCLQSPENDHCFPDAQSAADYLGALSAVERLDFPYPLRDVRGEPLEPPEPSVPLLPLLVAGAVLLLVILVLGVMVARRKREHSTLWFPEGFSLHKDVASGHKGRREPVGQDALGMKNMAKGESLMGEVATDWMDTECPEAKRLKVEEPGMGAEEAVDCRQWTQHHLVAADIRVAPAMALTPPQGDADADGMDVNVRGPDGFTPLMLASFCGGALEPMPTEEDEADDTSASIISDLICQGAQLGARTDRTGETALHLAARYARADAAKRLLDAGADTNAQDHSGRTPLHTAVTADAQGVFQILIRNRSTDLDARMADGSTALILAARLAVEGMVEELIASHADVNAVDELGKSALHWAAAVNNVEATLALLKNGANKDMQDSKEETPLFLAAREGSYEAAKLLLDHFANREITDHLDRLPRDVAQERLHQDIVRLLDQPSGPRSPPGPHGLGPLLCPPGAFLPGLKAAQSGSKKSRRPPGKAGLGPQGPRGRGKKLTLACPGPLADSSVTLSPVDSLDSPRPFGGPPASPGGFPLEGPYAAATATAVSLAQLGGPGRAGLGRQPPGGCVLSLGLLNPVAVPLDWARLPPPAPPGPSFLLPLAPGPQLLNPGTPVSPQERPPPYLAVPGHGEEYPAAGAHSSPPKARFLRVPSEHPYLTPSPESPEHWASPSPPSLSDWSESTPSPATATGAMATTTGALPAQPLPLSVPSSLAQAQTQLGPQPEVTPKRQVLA

[10] = probe aEGFR binding to arrayed compounds – biochemical, biotinylated probe, 635/667 nm fluorescence, primary screen (AID 1097); conditions: small-molecule microarray, higher = more signal;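 note: probe is a biotinylated anti-EGFR antibody binding compounds printed on slides; score combines fluorescence near 667 nm and signal to noise of each spot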

## O=C1[C@H]2[C@H]3[C@H](O)[C@H](O)CC(=NOCc4ccccc4)[C@H]3CC[C@H]2C(=O)N1c1ccc(F)cc1F
[1]
  composite z-score: -0.129
[2]
  z-score: -1.3 (inactive)
[3]
  z-score: -0.128 (inactive)
[4]
  z-score: -0.982 (inactive)
[5]
  composite z-score: -0.089
[6]
  z-score: 0.358 (inactive)
[7]
  composite z-score: -0.373
[8]
  composite z-score: -0.153
[9]
  composite z-score: -0.367
[10]
  composite z-score: -0.0936

## CC(C)C[C@@H]1NC(=O)[C@H]2C[C@@H](C(=O)NCCCCCCN(C)C)[C@@H](c3cccc(OCCO)c3)N2C1=O
[1]
  composite z-score: 1.53
[2]
  z-score: -1.16 (inactive)
[3]
  z-score: 0.184 (inactive)
[4]
  z-score: -0.46 (inactive)
[5]
  composite z-score: 2.12
[6]
  z-score: -0.0145 (inactive)
[7]
  composite z-score: 0.173
[8]
  composite z-score: 1.19
[9]
  composite z-score: 1.04
[10]
  composite z-score: 0.0948

## CC(C)CON=C1C[C@@H](O)[C@@H](O)[C@@H]2[C@@H]3C(=O)N([C@@H](C)c4ccccc4)C(=O)[C@@H]3CC[C@H]12
[1]
  composite z-score: 1.54
[2]
  z-score: 0.466 (inactive)
[3]
  z-score: 0.443 (inactive)
[4]
  z-score: -0.0803 (inactive)
[5]
  composite z-score: 2.73
[6]
  z-score: 0.0955 (inactive)
[7]
  composite z-score: -0.128
[8]
  composite z-score: 1.12
[9]
  composite z-score: 1.08
[10]
  composite z-score: -0.0146

## CCOC(=O)[C@H](CC(C)C)NC(=O)CCC1CC(OC(=O)NCc2cccc3ccccc23)CC2(CCCC(COC(=O)NCCc3ccccc3OC)O2)O1 (stereo not given in full)
[1]
  composite z-score: 1.28
[2]
  z-score: -0.133 (inactive)
[3]
  z-score: -0.0584 (inactive)
[4]
  z-score: 0.407 (inactive)
[5]
  composite z-score: 2.96
[6]
  z-score: -0.197 (inactive)
[7]
  composite z-score: -0.0505
[8]
  composite z-score: 0.686
[9]
  composite z-score: 0.957
[10]
  composite z-score: -0.0304

## C[C@@H]1C=CCC(=O)OC[C@H](C)C(=O)N[C@@H](C)C(=O)OC1
[1]
  composite z-score: 0.552
[2]
  z-score: 0.664 (inactive)
[3]
  z-score: 0.406 (inactive)
[4]
  z-score: -0.113 (inactive)
[5]
  composite z-score: -0.412
[6]
  z-score: 0.715 (inactive)
[7]
  composite z-score: -0.293
[8]
  composite z-score: 0.828
[9]
  composite z-score: 0.254
[10]
  composite z-score: 0.0886

## O=C1C[C@@H](O)[C@@H](O)[C@@H]2[C@@H]3C(=O)N(Cc4ccc5c(c4)OCO5)C(=O)[C@@H]3CC[C@@H]12
[1]
  composite z-score: 0.555
[2]
  z-score: 0.489 (inactive)
[3]
  z-score: 0.481 (inactive)
[4]
  z-score: -0.246 (inactive)
[5]
  composite z-score: 1.01
[6]
  z-score: 0.701 (inactive)
[7]
  composite z-score: -0.072
[8]
  composite z-score: 0.495
[9]
  composite z-score: 1.12
[10]
  composite z-score: 0.0414

## C#CCCCON=C1C[C@@H](O)[C@@H](O)[C@@H]2[C@@H]3C(=O)N(c4cccc(Oc5ccccc5)c4)C(=O)[C@@H]3CC[C@@H]12
[1]
  composite z-score: 0.678
[2]
  z-score: 0.71 (inactive)
[3]
  z-score: 0.329 (inactive)
[4]
  z-score: -0.426 (inactive)
[5]
  composite z-score: 2.51
[6]
  z-score: 0.303 (inactive)
[7]
  composite z-score: -0.0961
[8]
  composite z-score: 0.376
[9]
  composite z-score: 1.1
[10]
  composite z-score: 0.0675

## C=C(/C(=C/C[C@H](OC(=O)c1ccncc1)c1ccc(OCCO)cc1)c1cnc2ccccc2c1)C(C)C
[1]
  composite z-score: 1.55
[2]
  z-score: -0.442 (inactive)
[3]
  z-score: -1.82 (inactive)
[4]
  z-score: 0.706 (inactive)
[5]
  composite z-score: 1.12
[6]
  z-score: -0.13 (inactive)
[7]
  composite z-score: -0.0985
[8]
  composite z-score: 1.48
[9]
  composite z-score: 1.03
[10]
  composite z-score: -0.0251

## COc1ccc([Si](C)(C)[C@H]2[C@H](CCO)O[C@@]3(C(=O)N(Cc4cccc(NC(=O)[C@H](C)O)c4)c4ccccc43)[C@@H]2C)cc1
[1]
  composite z-score: 1.54
[2]
  z-score: 1.62 (inactive)
[3]
  z-score: 0.562 (inactive)
[4]
  z-score: 7.56 (inactive)
[5]
  composite z-score: 2.47
[6]
  z-score: 1.24 (inactive)
[7]
  composite z-score: -0.0664
[8]
  composite z-score: 1.24
[9]
  composite z-score: 1.09
[10]
  composite z-score: -0.013

## CC(C)=CCCC(C)=CCON=C1[C@H]2CCn3c(=O)n(C)c(=O)n3[C@H]2[C@H](O)[C@@H]2O[C@H]12
[1]
  composite z-score: 1.14
[2]
  z-score: -0.0766 (inactive)
[3]
  z-score: 0.418 (inactive)
[4]
  z-score: 0.407 (inactive)
[5]
  composite z-score: 0.393
[6]
  z-score: 0.604 (inactive)
[7]
  composite z-score: 0.0315
[8]
  composite z-score: 1.18
[9]
  composite z-score: 0.651
[10]
  composite z-score: 0.081

## CCCCC(=C=CC[C@H](O)c1ccccc1OCCO)C[C@H](O)COCc1ccccc1
[1]
  composite z-score: -0.0855
[2]
  z-score: 0.115 (inactive)
[3]
  z-score: -0.729 (inactive)
[4]
  z-score: -0.659 (inactive)
[5]
  composite z-score: 1.03
[6]
  z-score: 0.0754 (inactive)
[7]
  composite z-score: -0.145
[8]
  composite z-score: -0.142
[9]
  composite z-score: -0.171
[10]
  composite z-score: -0.12

## COc1cccc([C@H]2Oc3ccc(OC)cc3C(=NOC(C)CN3CCCc4nc(C)c(C)cc43)[C@@H]2O)c1 (stereo not given in full)
[1]
  composite z-score: 1.32
[2]
  z-score: -0.906 (inactive)
[3]
  z-score: -0.912 (inactive)
[4]
  z-score: -1.19 (inactive)
[5]
  composite z-score: 0.605
[6]
  z-score: 0.732 (inactive)
[7]
  composite z-score: 0.027
[8]
  composite z-score: 0.0233
[9]
  composite z-score: 0.522
[10]
  composite z-score: 0.0506

## O=C1C2=CC[C@H]3C(=O)N(Cc4ccc5c(c4)OCO5)C(=O)[C@H]3[C@H]2[C@H](O)[C@@H]2O[C@H]12
[1]
  composite z-score: -1.05
[2]
  z-score: -0.108 (inactive)
[3]
  z-score: -0.682 (inactive)
[4]
  z-score: -0.611 (inactive)
[5]
  composite z-score: 0.24
[6]
  z-score: 0.347 (inactive)
[7]
  composite z-score: -0.166
[8]
  composite z-score: 0.616
[9]
  composite z-score: 0.632
[10]
  composite z-score: 0.0083

## COC(=O)[C@H](C)NC(=O)CCC1CC(OC(=O)NCCc2ccc(F)cc2)CC2(CCCC(COC(=O)NCCc3ccc(Cl)cc3)O2)O1 (stereo not given in full)
[1]
  composite z-score: 1.24
[2]
  z-score: 0.86 (inactive)
[3]
  z-score: 0.812 (inactive)
[4]
  z-score: 1.2 (inactive)
[5]
  composite z-score: 2.39
[6]
  z-score: 0.126 (inactive)
[7]
  composite z-score: -0.0237
[8]
  composite z-score: 0.244
[9]
  composite z-score: 1.12
[10]
  composite z-score: -0.0989

From PubChem BioAssay
